Experimental data: PubChem BioAssay (NCATS)
Results filed as inconclusive are left out. Entries that show only a call come without a potency. Active and inactive are the calls of the source. Calls follow the shape of the dose curve; as a rule, active = well fitted inhibition curve with a large enough effect; inconclusive = small, poorly fitted or top-dose-only effect; inactive = flat fitted curve, though single readings scatter.

Tests used:
Experiment in all cases: qHTS profiling for inhibitors of Plasmodium falciparum proliferation (AID 504749); also: nearly all actives have a fitted effect of over 60% in size
Conditions in all cases: P. falciparum in erythrocytes, SYBR Green DNA, 72 h; series mostly up to 28.7 µM
[1] = test system: Dd2
Method in brief: (§1)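 In a 72 h erythrocytic culture (37 C, humidified, 5% CO2) at 2.5% hematocrit and 0.3% starting parasitemia, compounds were tested; SYBR Green I in detergent lysis buffer stained parasite DNA overnight.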

[2] = test system: ECU
Method in brief: as §1

[3] = test system: FAB9
Method in brief: as §1

[4] = test system: GB4
Method in brief: as §1

[5] = test system: ICS
Method in brief: as §1

[6] = test system: DIV17
Method in brief: as §1

[7] = test system: HB3
Method in brief: as §1

[8] = test system: N140
Method in brief: as §1

[9] = test system: DIV30
Method in brief: as §1

[10] = test system: JCK
Method in brief: as §1
Potency is read from the fitted curve at half-maximal effect.

SMILES | Potency [1] | Potency [2] | Potency [3] | Potency [4] | Potency [5] | Potency [6] | Potency [7] | Potency [8] | Potency [9] | Potency [10]
CC[C@@]1(O)C(=O)OCc2c1cc1n(c2=O)Cc2cc3c(CN(C)C)c(O)ccc3nc2-1 | 10 µM (active) | 3.98 µM (active) | inactive | 5.36 µM (active) | 7.94 µM (active) | – | – | – | – | –
CN(C)CCC=C1c2ccccc2C=Cc2ccccc21 | – | inactive | inactive | – | 8.91 µM (active) | 3.79 µM (active) | inactive | inactive | – | –
CCOC(=O)Nc1ccc(NCc2ccc(F)cc2)nc1N | 12.6 µM (active) | 11.2 µM (active) | – | – | 6.31 µM (active) | 15.1 µM (active) | 8.91 µM (active) | 10 µM (active) | 16.9 µM (active) | 14.1 µM (active)
CC(C)NCC(O)COc1ccc(CCOCC2CC2)cc1 (stereo unspecified) | – | – | inactive | – | 5.01 µM (active) | – | – | – | – | inactive
O=C(c1ccc(F)cc1)C1CCN(CCn2c(=O)[nH]c3ccccc3c2=O)CC1 | – | inactive | inactive | inactive | inactive | – | inactive | inactive | inactive | inactive
CN1CCC(=C2c3ccccc3C=Cc3ccccc32)CC1 | – | inactive | inactive | – | – | – | inactive | inactive | inactive | inactive
CC(COc1ccccc1)N(CCCl)Cc1ccccc1 (stereo unspecified) | – | – | inactive | – | 11.2 µM (active) | 6.01 µM (active) | inactive | – | – | inactive
Clc1ccc(C(c2ccccc2Cl)C(Cl)Cl)cc1 (stereo unspecified) | inactive | inactive | inactive | – | – | – | inactive | inactive | – | inactive
Nc1c2c(nc3ccccc13)CCCC2 | inactive | inactive | inactive | – | – | 6.75 µM (active) | – | – | inactive | inactive
CC(C)NCC(O)c1ccc(O)c(O)c1 (stereo unspecified) | inactive | inactive | inactive | – | inactive | inactive | inactive | inactive | inactive | inactive
O=c1c(O)c(-c2ccc(O)c(O)c2)oc2cc(O)cc(O)c12 | – | inactive | – | 12 µM (active) | 7.94 µM (active) | – | – | inactive | – | inactive
CCC1(c2ccccc2)C(=O)NCNC1=O | inactive | inactive | inactive | inactive | – | inactive | inactive | inactive | inactive | inactive
CN(Cc1cnc2nc(N)nc(N)c2n1)c1ccc(C(=O)N[C@@H](CCC(=O)O)C(=O)O)cc1 | – | 0.112 µM (active) | 0.0316 µM (active) | – | 0.112 µM (active) | – | 0.141 µM (active) | inactive | inactive | –
CC12CC3CC(C)(C1)CC(N)(C3)C2 | 5.01 µM (active) | inactive | inactive | – | inactive | – | inactive | inactive | inactive | inactive
CN(C)CCCN1c2ccccc2CCc2ccc(Cl)cc21 | – | – | inactive | 8.49 µM (active) | 10 µM (active) | 3.38 µM (active) | inactive | – | – | inactive
Cc1cc(C(C)(C)C)cc(C)c1CC1=NCCN1 | inactive | inactive | inactive | – | inactive | – | inactive | inactive | inactive | inactive
CC#C[C@]1(O)CC[C@H]2[C@@H]3CCC4=CC(=O)CCC4=C3[C@@H](c3ccc(N(C)C)cc3)C[C@@]21C | 12.6 µM (active) | 8.91 µM (active) | – | 15.1 µM (active) | 4.47 µM (active) | 8.49 µM (active) | 12.6 µM (active) | 8.91 µM (active) | 15.1 µM (active) | –
CC(C)(C)C(=O)Oc1ccc(S(=O)(=O)Nc2ccccc2C(=O)NCC(=O)O)cc1 | inactive | – | inactive | inactive | inactive | inactive | inactive | inactive | inactive | inactive
COc1ccc(CCN(C)CCCC(C#N)(c2ccc(OC)c(OC)c2)C(C)C)cc1OC (stereo unspecified) | – | inactive | inactive | inactive | – | – | inactive | inactive | – | inactive

SMILES | Potency [1] | Potency [2] | Potency [3] | Potency [4] | Potency [5] | Potency [6] | Potency [7] | Potency [8] | Potency [9] | Potency [10]
OCCN1CCN(CCCN2c3ccccc3Sc3ccc(C(F)(F)F)cc32)CC1 | 11.2 µM (active) | 6.31 µM (active) | – | 6.01 µM (active) | 1.58 µM (active) | 6.01 µM (active) | 11.2 µM (active) | 7.08 µM (active) | 8.49 µM (active) | –
Cc1ccc(-c2cc(C(F)(F)F)nn2-c2ccc(S(N)(=O)=O)cc2)cc1 | inactive | 10 µM (active) | inactive | 13.5 µM (active) | – | – | inactive | – | – | inactive
O=C(Nc1ccc([N+](=O)[O-])cc1Cl)c1cc(Cl)ccc1O | 0.891 µM (active) | 1 µM (active) | inactive | 1.35 µM (active) | 0.631 µM (active) | 1.2 µM (active) | – | 0.631 µM (active) | – | inactive
O=C1c2c(O)ccc(O)c2C(=O)c2c(NCCNCCO)ccc(NCCNCCO)c21 | 1.58 µM (active) | – | – | 2.87 µM (active) | 1.58 µM (active) | 2.56 µM (active) | 3.16 µM (active) | 2.24 µM (active) | 5.1 µM (active) | –
CN(C)C(=N)N=C(N)N | inactive | inactive | inactive | – | inactive | – | inactive | inactive | – | inactive
COC(=O)Nc1nc2ccc(C(=O)c3cccs3)cc2[nH]1 | inactive | inactive | inactive | inactive | inactive | – | inactive | inactive | inactive | inactive
Clc1ccc2c(c1)C(N1CCNCC1)=Nc1ccccc1O2 | – | – | inactive | – | – | – | – | – | inactive | inactive
NC12CC3CC(CC(C3)C1)C2 | inactive | inactive | inactive | – | inactive | inactive | inactive | inactive | inactive | –
Cn1ccc2cc3c(cc21)CCN3C(=O)Nc1cccnc1 | inactive | – | inactive | 15.1 µM (active) | – | – | inactive | – | – | –
CN1CCC(=C2c3ccccc3CC(=O)c3sccc32)CC1 | 4.47 µM (active) | 7.08 µM (active) | 6.31 µM (active) | 1.51 µM (active) | – | 6.01 µM (active) | inactive | – | – | –
COc1ccccc1N1CCN(CC(O)COc2cccc3ccccc23)CC1 (stereo unspecified) | inactive | inactive | inactive | – | – | – | inactive | inactive | inactive | inactive
CC(CCc1ccc(O)cc1)NCCc1ccc(O)c(O)c1 (stereo unspecified) | – | inactive | inactive | inactive | inactive | inactive | inactive | inactive | inactive | inactive
CN(C)CCOC(c1ccccc1)c1ccccc1 | – | inactive | inactive | – | – | – | inactive | – | – | inactive
COc1ccccc1OCCNCC(O)COc1cccc2[nH]c3ccccc3c12 (stereo unspecified) | – | 10 µM (active) | inactive | – | 7.08 µM (active) | – | inactive | 12.6 µM (active) | – | –
CCCCc1oc2ccccc2c1C(=O)c1cc(I)c(OCCN(CC)CC)c(I)c1 | 11.2 µM (active) | 8.91 µM (active) | – | 9.53 µM (active) | 3.55 µM (active) | 13.5 µM (active) | 11.2 µM (active) | 5.01 µM (active) | 8.49 µM (active) | –
Nc1nnc(-c2cccc(Cl)c2Cl)c(N)n1 | inactive | inactive | inactive | inactive | inactive | inactive | inactive | inactive | – | inactive
O=c1[nH]cc(F)c(=O)[nH]1 | – | – | inactive | 12 µM (active) | – | – | – | – | – | inactive
CC1(CN2CCC(n3c(=O)[nH]c4ccccc43)CC2)OCc2ccccc2-n2cccc21 (stereo unspecified) | 11.2 µM (active) | 10 µM (active) | inactive | – | 3.98 µM (active) | 13.5 µM (active) | – | 12.6 µM (active) | 13.5 µM (active) | inactive
